# In ChEMBL document CHEMBL1961873, “Compounds: GSK PKIS; Assays: Nanosyn kinase panel” (2012):
# Legend:
# [1] = molecular target: Sphingosine kinase 1 (Homo sapiens) (UniProt Q9NYA1); details: at 1 µM;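 further: mean SPHK1 inhibition value reported from the GSK PKIS kinase panel screen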
# [2] = molecular target: T1, Sphingosine kinase 2 (Homo sapiens) (UniProt Q9NRA0); details: at 0.1 µM
# T1 sequence (whole entry): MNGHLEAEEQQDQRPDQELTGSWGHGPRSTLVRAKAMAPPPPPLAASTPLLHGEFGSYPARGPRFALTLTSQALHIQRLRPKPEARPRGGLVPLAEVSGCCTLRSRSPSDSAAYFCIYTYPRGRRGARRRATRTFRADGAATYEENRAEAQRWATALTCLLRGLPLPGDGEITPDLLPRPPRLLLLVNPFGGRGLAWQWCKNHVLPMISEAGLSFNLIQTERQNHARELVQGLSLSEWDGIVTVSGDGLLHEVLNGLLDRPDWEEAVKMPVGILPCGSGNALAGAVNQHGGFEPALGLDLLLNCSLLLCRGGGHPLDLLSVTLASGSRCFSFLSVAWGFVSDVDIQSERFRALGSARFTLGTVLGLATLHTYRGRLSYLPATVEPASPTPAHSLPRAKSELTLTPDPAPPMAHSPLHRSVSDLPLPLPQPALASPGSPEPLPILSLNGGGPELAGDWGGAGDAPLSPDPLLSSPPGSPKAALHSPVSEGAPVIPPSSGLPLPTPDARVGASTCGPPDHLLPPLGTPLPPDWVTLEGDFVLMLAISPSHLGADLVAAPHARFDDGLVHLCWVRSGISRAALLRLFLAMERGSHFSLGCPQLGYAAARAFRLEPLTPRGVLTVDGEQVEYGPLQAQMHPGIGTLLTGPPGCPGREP
# [3] = molecular target: T1, Sphingosine kinase 2 (Homo sapiens); details: at 1 µM
# [4] = molecular target: Casein kinase II subunit alpha (Homo sapiens) (UniProt P68400); details: at 0.1 µM
# [5] = molecular target: Casein kinase II subunit alpha (Homo sapiens) (UniProt P68400); details: at 1 µM
# [6] = molecular target: T2, Inhibitor of nuclear factor kappa-B kinase subunit epsilon (Homo sapiens) (UniProt Q14164); details: at 0.1 µM
# T2 sequence (whole entry): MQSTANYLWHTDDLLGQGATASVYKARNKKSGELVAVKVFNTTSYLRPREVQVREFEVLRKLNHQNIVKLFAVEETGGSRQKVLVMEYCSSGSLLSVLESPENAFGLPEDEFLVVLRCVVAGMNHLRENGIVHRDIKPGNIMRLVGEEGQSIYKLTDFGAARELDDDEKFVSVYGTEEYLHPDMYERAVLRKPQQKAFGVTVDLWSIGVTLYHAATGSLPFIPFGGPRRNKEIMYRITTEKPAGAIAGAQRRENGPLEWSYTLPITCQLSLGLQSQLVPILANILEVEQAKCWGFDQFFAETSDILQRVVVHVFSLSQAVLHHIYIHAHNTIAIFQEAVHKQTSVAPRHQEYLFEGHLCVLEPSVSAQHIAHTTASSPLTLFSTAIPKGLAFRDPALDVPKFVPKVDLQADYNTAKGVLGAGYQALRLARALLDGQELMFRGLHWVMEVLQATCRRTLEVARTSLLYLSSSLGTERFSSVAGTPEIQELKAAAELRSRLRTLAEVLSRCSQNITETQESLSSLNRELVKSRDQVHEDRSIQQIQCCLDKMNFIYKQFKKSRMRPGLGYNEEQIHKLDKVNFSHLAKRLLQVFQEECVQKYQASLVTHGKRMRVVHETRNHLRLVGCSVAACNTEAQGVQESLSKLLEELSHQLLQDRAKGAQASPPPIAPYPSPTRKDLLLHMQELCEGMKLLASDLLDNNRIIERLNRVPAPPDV
# [7] = molecular target: T2, Inhibitor of nuclear factor kappa-B kinase subunit epsilon (Homo sapiens); details: at 1 µM
# [8] = molecular target: T3, Serine/threonine-protein kinase Nek1 (Homo sapiens) (UniProt Q96PY6); details: at 0.1 µM
# T3 sequence (whole entry): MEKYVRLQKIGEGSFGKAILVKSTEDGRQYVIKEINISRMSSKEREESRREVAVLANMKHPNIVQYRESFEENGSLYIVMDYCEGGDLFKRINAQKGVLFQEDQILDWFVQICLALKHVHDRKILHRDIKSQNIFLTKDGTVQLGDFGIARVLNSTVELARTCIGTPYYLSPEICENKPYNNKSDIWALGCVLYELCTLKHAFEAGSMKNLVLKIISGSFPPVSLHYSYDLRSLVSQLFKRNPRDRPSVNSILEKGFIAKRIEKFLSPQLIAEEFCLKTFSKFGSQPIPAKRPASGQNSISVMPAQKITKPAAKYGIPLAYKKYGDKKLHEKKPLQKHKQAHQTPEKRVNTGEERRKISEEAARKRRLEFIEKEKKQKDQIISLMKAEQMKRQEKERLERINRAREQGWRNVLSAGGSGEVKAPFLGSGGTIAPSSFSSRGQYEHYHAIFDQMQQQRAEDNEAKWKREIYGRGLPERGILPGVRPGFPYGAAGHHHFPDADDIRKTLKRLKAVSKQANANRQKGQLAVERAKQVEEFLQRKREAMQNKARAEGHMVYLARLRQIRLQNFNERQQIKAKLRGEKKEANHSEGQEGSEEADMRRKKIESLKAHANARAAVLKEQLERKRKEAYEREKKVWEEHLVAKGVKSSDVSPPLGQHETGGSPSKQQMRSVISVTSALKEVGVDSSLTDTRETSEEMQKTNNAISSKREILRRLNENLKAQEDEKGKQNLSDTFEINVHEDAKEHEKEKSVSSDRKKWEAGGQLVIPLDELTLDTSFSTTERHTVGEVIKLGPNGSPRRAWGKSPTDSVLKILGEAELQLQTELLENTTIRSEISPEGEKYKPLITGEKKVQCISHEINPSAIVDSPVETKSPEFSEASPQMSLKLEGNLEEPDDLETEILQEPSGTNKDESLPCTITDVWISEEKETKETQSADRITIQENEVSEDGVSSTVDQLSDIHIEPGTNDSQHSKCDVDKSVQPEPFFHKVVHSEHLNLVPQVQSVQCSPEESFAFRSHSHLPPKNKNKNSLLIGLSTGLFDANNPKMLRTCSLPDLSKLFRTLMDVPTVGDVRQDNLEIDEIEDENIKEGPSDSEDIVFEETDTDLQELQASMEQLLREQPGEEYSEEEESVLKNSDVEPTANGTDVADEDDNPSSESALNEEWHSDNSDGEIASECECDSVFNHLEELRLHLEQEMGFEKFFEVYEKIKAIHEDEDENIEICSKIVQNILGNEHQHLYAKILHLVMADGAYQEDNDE
# [9] = molecular target: T3, Serine/threonine-protein kinase Nek1 (Homo sapiens); details: at 1 µM
# [10] = molecular target: T4, Serine/threonine-protein kinase Nek2 (Homo sapiens) (UniProt P51955); details: at 0.1 µM
# T4 sequence (whole entry): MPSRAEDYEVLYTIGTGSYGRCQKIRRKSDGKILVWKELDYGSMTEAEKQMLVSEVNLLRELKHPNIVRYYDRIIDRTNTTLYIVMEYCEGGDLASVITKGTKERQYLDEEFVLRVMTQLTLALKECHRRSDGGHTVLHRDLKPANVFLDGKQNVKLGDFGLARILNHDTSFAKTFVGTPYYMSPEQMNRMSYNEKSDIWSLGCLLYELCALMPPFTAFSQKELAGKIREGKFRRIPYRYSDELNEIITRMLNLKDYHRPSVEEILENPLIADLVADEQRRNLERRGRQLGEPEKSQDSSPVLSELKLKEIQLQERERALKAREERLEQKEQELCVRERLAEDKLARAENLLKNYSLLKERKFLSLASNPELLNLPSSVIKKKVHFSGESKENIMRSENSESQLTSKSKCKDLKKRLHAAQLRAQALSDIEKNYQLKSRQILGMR
# [11] = molecular target: T4, Serine/threonine-protein kinase Nek2 (Homo sapiens); details: at 1 µM
# [12] = molecular target: Serine/threonine-protein kinase Nek6 (Homo sapiens) (UniProt Q9HC98); details: at 0.1 µM
# [13] = molecular target: Serine/threonine-protein kinase Nek6 (Homo sapiens) (UniProt Q9HC98); details: at 1 µM
# [14] = molecular target: Serine/threonine-protein kinase Nek7 (Homo sapiens) (UniProt Q8TDX7); details: at 0.1 µM
# [15] = molecular target: Serine/threonine-protein kinase Nek7 (Homo sapiens) (UniProt Q8TDX7); details: at 1 µM
# [16] = molecular target: T5, Serine/threonine-protein kinase Nek9 (Homo sapiens) (UniProt Q8TD19); details: at 0.1 µM;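 further: reported value is the mean percent inhibition of NEK9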
# T5 sequence (whole entry): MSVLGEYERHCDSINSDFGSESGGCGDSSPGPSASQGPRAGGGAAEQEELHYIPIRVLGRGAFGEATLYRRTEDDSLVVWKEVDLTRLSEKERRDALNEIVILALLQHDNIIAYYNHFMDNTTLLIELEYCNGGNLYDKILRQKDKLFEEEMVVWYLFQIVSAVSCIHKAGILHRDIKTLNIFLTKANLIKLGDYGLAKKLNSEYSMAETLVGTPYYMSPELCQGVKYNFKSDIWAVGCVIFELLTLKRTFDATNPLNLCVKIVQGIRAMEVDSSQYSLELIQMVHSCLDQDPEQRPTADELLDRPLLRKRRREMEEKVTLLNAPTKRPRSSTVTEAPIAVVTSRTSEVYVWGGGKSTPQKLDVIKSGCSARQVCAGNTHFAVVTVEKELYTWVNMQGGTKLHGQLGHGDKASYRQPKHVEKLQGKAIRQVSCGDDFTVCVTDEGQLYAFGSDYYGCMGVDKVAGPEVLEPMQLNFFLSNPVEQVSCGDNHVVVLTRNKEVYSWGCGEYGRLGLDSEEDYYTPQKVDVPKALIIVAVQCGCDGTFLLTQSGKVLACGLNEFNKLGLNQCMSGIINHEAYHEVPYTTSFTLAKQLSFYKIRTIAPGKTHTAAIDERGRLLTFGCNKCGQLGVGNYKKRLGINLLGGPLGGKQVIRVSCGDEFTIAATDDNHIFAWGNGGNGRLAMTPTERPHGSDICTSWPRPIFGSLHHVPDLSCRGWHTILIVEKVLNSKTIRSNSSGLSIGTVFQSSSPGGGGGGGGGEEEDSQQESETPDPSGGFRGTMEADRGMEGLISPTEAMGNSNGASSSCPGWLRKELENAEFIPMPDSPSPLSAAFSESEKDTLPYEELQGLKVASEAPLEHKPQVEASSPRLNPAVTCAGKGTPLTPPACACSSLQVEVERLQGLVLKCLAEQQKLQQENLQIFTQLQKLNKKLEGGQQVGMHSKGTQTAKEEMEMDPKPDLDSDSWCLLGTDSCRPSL
# Sequence of Casein kinase II subunit alpha (Homo sapiens) (P68400 whole entry, looked up): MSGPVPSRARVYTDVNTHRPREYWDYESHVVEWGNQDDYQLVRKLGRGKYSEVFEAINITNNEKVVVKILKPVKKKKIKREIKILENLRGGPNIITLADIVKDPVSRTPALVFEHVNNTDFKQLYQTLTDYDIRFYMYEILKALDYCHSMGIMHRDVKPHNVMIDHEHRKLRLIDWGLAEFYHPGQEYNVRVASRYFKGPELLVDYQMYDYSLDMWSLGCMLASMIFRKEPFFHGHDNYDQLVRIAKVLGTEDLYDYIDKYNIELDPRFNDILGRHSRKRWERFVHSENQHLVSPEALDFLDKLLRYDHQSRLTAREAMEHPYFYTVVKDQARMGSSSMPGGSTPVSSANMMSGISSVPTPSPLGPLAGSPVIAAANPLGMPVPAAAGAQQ
# Sequence of Serine/threonine-protein kinase Nek6 (Homo sapiens) (Q9HC98 whole entry): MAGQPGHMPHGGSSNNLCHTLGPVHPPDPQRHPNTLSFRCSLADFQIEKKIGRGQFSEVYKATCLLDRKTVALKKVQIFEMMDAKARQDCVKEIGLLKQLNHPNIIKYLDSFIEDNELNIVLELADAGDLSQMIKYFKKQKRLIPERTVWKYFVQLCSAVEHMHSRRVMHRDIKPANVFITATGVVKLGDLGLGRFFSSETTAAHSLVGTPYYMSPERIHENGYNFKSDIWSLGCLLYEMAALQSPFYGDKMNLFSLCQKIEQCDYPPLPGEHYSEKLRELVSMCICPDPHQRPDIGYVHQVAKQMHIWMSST
# Sequence of Serine/threonine-protein kinase Nek7 (Homo sapiens) (Q8TDX7 whole entry, looked up): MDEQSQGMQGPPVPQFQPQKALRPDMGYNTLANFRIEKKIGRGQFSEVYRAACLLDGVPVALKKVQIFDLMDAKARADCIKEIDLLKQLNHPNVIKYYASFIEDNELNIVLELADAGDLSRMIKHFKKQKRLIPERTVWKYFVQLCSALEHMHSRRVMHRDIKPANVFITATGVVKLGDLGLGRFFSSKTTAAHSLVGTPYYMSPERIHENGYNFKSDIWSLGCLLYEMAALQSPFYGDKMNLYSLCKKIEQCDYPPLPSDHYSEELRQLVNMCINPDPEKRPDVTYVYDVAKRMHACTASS
# Sequence of Sphingosine kinase 1 (Homo sapiens) (Q9NYA1 whole entry): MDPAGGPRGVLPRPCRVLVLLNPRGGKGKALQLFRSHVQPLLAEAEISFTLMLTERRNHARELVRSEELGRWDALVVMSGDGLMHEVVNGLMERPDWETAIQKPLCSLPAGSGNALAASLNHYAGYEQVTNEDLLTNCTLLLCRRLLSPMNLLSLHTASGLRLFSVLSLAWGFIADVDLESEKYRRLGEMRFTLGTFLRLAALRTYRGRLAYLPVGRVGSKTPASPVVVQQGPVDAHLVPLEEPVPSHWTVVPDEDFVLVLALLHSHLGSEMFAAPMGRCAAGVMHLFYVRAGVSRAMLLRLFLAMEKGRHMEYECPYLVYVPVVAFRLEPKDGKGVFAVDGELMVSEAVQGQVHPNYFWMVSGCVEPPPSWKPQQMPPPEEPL
structure (smiles),measurement,setting,value
NC(=O)c1cc(-c2ccc(F)cc2)cc(-c2ccncc2)c1N,inhibition,[1],4.1%
same,inhibition,[2],1.03%
same,inhibition,[3],-1.1%
same,inhibition,[4],3.42%
same,inhibition,[5],8.62%
same,inhibition,[6],6.05%
same,inhibition,[7],3.16%
same,inhibition,[8],1.62%
same,inhibition,[9],1.03%
same,inhibition,[10],4.7%
same,inhibition,[11],3.75%
same,inhibition,[12],4.68%
same,inhibition,[13],6.66%
same,inhibition,[14],6.78%
same,inhibition,[15],4.73%
same,inhibition,[16],7.94%
